The full list was thinned out, with hits kept by preference.
IDE exosite FP – insulin-degrading enzyme (human) exo-site inhibition. P14735. purified IDE, FL-6b probe fluorescence polarization; hits give low values. z-score at 20 µM. 17,000 tested, 6.3% active. AID 1259349;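 active means z-score of -3 or lower, meaning strong loss of probe binding signal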;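 further: His-tagged human IDE residues 42-1019 made in E. coli with 30 nM FL-6b probe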
Of the large screens only hits and unclear results are named; the others gave an inactive call; ! = a repeat was not active.

COCC(=O)N1[C@@H](CO)[C@@H]2c3ccccc3NC[C@@H]21	none
COc1ccc2c3c([nH]c2c1)[C@@H](CO)N(Cc1ccccc1F)CC31CCN(C(=O)C2CC2)CC1	IDE exosite FP -3.6
CCCC(=O)Nc1ccc2c(c1)OC[C@H](C)NC[C@@H](C)[C@@H](OC)CN(C)C2=O	none
Cc1cccc(-c2ccc([C@H]3[C@H](CO)N4C(=O)CN(C(=O)CN5CCOCC5)C[C@@H]34)cc2)c1	IDE exosite FP -6.3
COc1ccccc1CN1C[C@@H]2N[C@H](C1)C2c1ccc(-c2ccncc2)cc1 (stereo partly specified)	none
O=C(c1cccc(F)c1)N1CCCCN2[C@H](CO)[C@@H](c3ccc(-c4cccnc4)cc3)[C@H]2C1	none
N#C[C@H]1[C@@H](c2ccc(/C=C/c3ccccc3)cc2)[C@@H](CO)N1C(=O)C1CCOCC1	none
CC(C)NC(=O)N1CCCCN2[C@H](CO)[C@@H](c3ccc(C#CC4CC4)cc3)[C@@H]2C1	none
Cc1ccc(-c2ccc([C@@H]3[C@@H](CO)N4CCCCN(C(=O)c5ccncc5)C[C@@H]34)cc2)cc1	none
COCCN(C[C@H]1[C@H](c2ccccc2)[C@@H](CO)N1C(C)=O)C(=O)c1ccncc1	none
C[C@H]1COCc2cn(nn2)CCCC(=O)N1	none
O=C(CN1CCOCC1)N1CCCCN2[C@H](CO)[C@@H](c3ccc(/C=C/c4ccccc4)cc3)[C@H]2C1	IDE exosite FP -9.3
COc1ccc(-c2ccc([C@H]3[C@@H](CO)N4C(=O)CN(C(=O)NC(C)C)C[C@H]34)cc2)cc1	none
COc1ccc(S(=O)(=O)N2CCCCN3[C@H](CO)[C@@H](c4ccc(C#CC5CC5)cc4)[C@@H]3C2)cc1	none
COc1ccccc1S(=O)(=O)N1CC[C@@H]2[C@H]1c1cc(-c3ccc(C#N)cc3)ccc1N[C@@H]2CO	none
CC(C)C#Cc1ccc([C@@H]2[C@H]3CN(C(=O)Cc4cccnc4)CC(=O)N3[C@H]2CO)cc1	none
COCC(=O)N1CC2(CCN(C(=O)c3cccnc3)CC2)c2c([nH]c3cc(OC)ccc23)[C@@H]1CO	none
CC(C)C#Cc1ccc([C@H]2[C@H](CO)N3C(=O)CN(C(=O)Cc4cccnc4)C[C@@H]23)cc1	none
COc1cccc(C#Cc2ccc([C@@H]3[C@@H](CO)N4C(=O)CN(C(=O)c5ccccc5)C[C@@H]34)cc2)c1	none
CC(C)C#Cc1ccc([C@@H]2[C@@H](CO)N(C(=O)CN(C)C)[C@H]2C#N)cc1	none
COCC(=O)N1CC(=O)N2[C@@H](CO)[C@H](c3ccc(-c4ccncc4)cc3)[C@@H]2C1	none
CC(=O)NC[C@H]1[C@H](c2ccc(C3=CCCC3)cc2)[C@@H](CO)N1Cc1cccnc1	none
CN(C)C(=O)c1ccc(-c2ccc([C@@H]3[C@H](CO)N4CCCCN(Cc5cncnc5)C[C@@H]34)cc2)cc1	none
COc1ccccc1-c1ccc([C@@H]2[C@@H](C#N)N[C@@H]2CO)cc1	IDE exosite FP -8.94
N#C[C@H]1[C@@H](c2ccc(-c3ccccc3F)cc2)[C@@H](CO)N1C(=O)C1CCC1	none
CC(=O)NC[C@H]1[C@@H](c2ccc(-c3cccnc3)cc2)[C@@H](CO)N1C(=O)C1CCC1	none
N#C[C@H]1N[C@@H](CO)[C@@H]1c1ccc(-c2ccccc2F)cc1	none
COc1ccc2c3c([nH]c2c1)[C@@H](CO)N(C(C)=O)CC31CCN(C(C)=O)CC1	none
COCC#Cc1ccc([C@@H]2[C@H]3CN(C(=O)c4cccnc4)CC(=O)N3[C@H]2CO)cc1	none
COc1cccc(-c2ccc([C@H]3[C@@H](CO)N4C(=O)CN(C(=O)C5CCCCC5)C[C@@H]34)cc2)c1	IDE exosite FP -6.3
C[C@@H](O)C#Cc1ccc([C@@H]2[C@@H](CO)N3CCCCN(C(=O)c4ccc5c(c4)OCO5)C[C@H]23)cc1	none
COc1ccccc1-c1ccc([C@@H]2[C@@H](C#N)N(C(=O)C3CCC3)[C@H]2CO)cc1	IDE exosite FP -5.2
Cc1ccc(-c2ccc([C@@H]3[C@H](CO)N4C(=O)CN(C(=O)CN5CCOCC5)C[C@@H]34)cc2)cc1	none
O=C(CN1CCOCC1)N1CCCCN2[C@H](CO)[C@H](c3ccc(/C=C/c4ccccc4)cc3)[C@H]2C1	none
N#C[C@@H]1[C@@H](c2ccc(C#Cc3ccccc3F)cc2)[C@H](CO)N1C(=O)C1CCCCC1	none
COc1ccc(C[C@H]2CCn3cc(nn3)COC[C@@H](C)NC2=O)cc1	none
O=C(CN1CCOCC1)N[C@@H]1CC[C@H](CCn2cc(C3CC3)nn2)O[C@@H]1CO	none
COc1ccc(NC(=O)N2CCCCN3[C@@H](CO)[C@H](c4ccc(-c5ccccc5C)cc4)[C@@H]3C2)cc1	IDE exosite FP -10
COc1ccc(-c2ccc([C@H]3[C@@H](C#N)N(C(=O)NC4CCCCC4)[C@@H]3CO)cc2)cc1	none
O=C(Nc1cc(F)ccc1F)N1CCCCN2[C@H](CO)[C@@H](c3ccc(-c4cncnc4)cc3)[C@@H]2C1	none
CO[C@H]1CN(C)C(=O)c2cc(NC(=O)c3ccc(Oc4ccccc4)cc3)ccc2OC[C@H](C)NC[C@@H]1C	none
Cc1ccc(S(=O)(=O)NCC[C@@H]2CC[C@@H](NC(=O)c3cccnc3)[C@@H](CO)O2)cc1	none
CC(=O)N1CCCCN2[C@@H](CO)[C@H](c3ccc(-c4ccccc4)cc3)[C@@H]2C1	none
CC(C)NC(=O)N(C)C[C@@H]1Oc2ccc(NC(=O)Cc3ccccc3)cc2CC(=O)N([C@H](C)CO)C[C@H]1C	none
O=C(C[C@H]1C=C[C@@H](NC(=O)Nc2ccc3c(c2)OCO3)[C@H](CO)O1)NCCCN1CCOCC1	none
CC(=O)N(C)C[C@@H]1[C@H](c2ccc(-c3cccnc3)cc2)[C@H](CO)N1C(=O)C1CC1	none
CO[C@H]1CN(C)C(=O)c2cc(NC(=O)c3ccc(Oc4ccccc4)cc3)ccc2OC[C@@H](C)NC[C@H]1C	IDE exosite FP -7.9
COc1ccc(-c2ccc(C3[C@@H]4CN(Cc5ccccn5)C[C@H]3N4)cc2)cc1 (stereo partly specified)	none
CCCNC(=O)N1C[C@@H]2N[C@H](C1)C2c1ccc(-c2ccccc2C)cc1 (stereo partly specified)	IDE exosite FP -7.8!
COc1cccc(NC(=O)N2CC(=O)N3[C@H](C2)[C@@H](c2ccc(C#CC4CCCCC4)cc2)[C@@H]3CO)c1	none
N#C[C@H]1N[C@@H](CO)[C@H]1c1ccc(C#Cc2ccccc2F)cc1	IDE exosite FP -4
C[C@@H]1CC=CC[C@H](c2cccc(Cl)c2)NC(=O)[C@@H](Cc2ccccc2)N(C)C(=O)c2ccccc2O1 (mixture of isomers)	none
COc1ccc(C#Cc2ccc([C@@H]3[C@H](CO)N4CCCCN(C(=O)Nc5cccc(F)c5)C[C@@H]34)cc2)cc1	none
CN(C)C(=O)C[C@@H]1C=C[C@@H](NC(=O)c2ccc(F)cc2)[C@H](CO)O1	none
O=C(NC1CCCC1)N1CCCCN2[C@@H](CO)[C@H](c3ccc(-c4cncnc4)cc3)[C@@H]2C1	none
C[C@@H]1CN([C@H](C)CO)C(=O)CCCn2nncc2CO[C@@H]1CN(C)Cc1cccc(C(F)(F)F)c1	none
O=C(C[C@@H]1C[C@@H]2c3cc(NC(=O)CC4CC4)ccc3O[C@@H]2[C@@H](CO)O1)NCC1CC1	none
CO[C@H]1CC[C@H]2CCOc3ccc(C#N)cc3C(=O)N(C)[C@@H](C)C(=O)N(C)C[C@H]1O2	none
CC(C)CC#Cc1ccc([C@@H]2[C@H](CO)N3C(=O)CN(C(=O)NC(C)C)C[C@@H]23)cc1	none

Screening data: PubChem, Broad Institute
